From ChEMBL document CHEMBL3988442, “University of Dundee, Small-Polar-MMV Screening Library” (2021) come the findings set out here.

For some assays here: Entries with a potency or affinity are not part of this list.

What all share (parameters): scale not given: direction of the effect not stated beside the values
The target in assay [1] is Protein translocase subunit SecA (Escherichia coli (strain K12)) (UniProt P10408). The assay is described as follows: Assay to Identify E. coli SecA ATPase Inhibitors. The note with it: 30 µM. It is filed as functional.
In assay [2] the target is T1, Ubiquitin-activating enzyme e1, putative (Leishmania donovani (strain BPK282A1)) (UniProt E9BSI1).
T1 sequence (whole entry): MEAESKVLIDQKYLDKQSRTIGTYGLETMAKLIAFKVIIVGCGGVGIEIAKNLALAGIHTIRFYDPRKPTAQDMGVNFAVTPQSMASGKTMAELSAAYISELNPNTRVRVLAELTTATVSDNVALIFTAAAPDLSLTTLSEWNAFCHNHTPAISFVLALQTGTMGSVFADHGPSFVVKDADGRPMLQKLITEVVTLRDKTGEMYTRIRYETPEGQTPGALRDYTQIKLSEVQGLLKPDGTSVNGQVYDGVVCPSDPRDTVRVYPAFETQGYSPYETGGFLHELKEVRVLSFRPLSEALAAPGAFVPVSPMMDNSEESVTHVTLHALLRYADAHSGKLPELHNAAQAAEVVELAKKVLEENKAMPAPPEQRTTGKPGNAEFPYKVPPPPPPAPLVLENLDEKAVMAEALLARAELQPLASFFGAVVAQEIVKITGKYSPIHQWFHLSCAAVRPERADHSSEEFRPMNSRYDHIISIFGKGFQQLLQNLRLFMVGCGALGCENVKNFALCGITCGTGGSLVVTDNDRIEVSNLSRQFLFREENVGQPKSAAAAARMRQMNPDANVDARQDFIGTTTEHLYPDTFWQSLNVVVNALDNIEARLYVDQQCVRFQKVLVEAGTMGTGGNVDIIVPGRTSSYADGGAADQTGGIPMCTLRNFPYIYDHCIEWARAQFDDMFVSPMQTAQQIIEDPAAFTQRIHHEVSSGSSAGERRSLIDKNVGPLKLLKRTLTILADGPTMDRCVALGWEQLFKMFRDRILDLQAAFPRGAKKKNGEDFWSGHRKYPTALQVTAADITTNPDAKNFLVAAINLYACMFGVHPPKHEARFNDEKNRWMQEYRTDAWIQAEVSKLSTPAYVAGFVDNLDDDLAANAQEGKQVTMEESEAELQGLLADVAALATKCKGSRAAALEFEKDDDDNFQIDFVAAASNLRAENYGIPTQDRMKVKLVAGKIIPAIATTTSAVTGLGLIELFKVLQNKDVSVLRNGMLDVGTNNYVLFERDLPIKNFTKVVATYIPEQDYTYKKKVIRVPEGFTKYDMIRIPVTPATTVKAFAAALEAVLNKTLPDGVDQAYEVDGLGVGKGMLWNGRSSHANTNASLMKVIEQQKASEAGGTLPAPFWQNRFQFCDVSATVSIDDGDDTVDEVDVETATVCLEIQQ
Description: Leishmania donovani Ubiquitin Activating Enzyme (LdE1). Particulars: 30 µM. It is filed as functional.

In assay [3] the target is AMP-activated protein kinase, AMPK (Homo sapiens) (UniProt P54646+O43741+P54619+Q9UGJ0+Q9Y478+Q13131+Q9UGI9). The assay is described as follows: AMP-dependent Kinase enzyme assay. An in vitro enzyme assay that detects ADP turnover that is directly proportional to AMPK activity. This uses naive AMPK that is activated during the assay with MK-8722. The note with it: 30 µM. In kind it is functional.

The target in assay [4] is Sialic acid-binding Ig-like lectin 9 (Homo sapiens) (UniProt Q9Y336). Description: Hs-Siglec9 ALPHAscreen SOP 20170721. Particulars: 10 µM. For orientation: In Alpha technology, singlet oxygen from a donor bead excites a nearby acceptor bead.
The test system of another assay is Trypanosoma cruzi. The assay is described as follows: Trypanosoma cruzi phosphomannomutase and mannose-1-phosphate guanylyltransferase assay. In kind it is functional. The note with it: 10 µM.
In assay [5] the target is T2, Arginase-2, mitochondrial (Homo sapiens) (UniProt P78540).
T2 sequence (whole entry): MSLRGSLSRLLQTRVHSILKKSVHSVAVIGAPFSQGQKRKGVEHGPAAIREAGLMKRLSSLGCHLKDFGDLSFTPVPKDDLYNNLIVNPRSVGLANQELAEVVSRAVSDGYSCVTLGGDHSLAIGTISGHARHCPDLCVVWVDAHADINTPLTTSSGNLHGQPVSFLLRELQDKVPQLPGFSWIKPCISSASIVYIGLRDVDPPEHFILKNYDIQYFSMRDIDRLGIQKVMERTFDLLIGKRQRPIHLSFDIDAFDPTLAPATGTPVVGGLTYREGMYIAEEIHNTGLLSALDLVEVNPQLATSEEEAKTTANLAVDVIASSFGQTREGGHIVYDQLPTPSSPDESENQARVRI
Description: in vitro enzyme assay to detect the production of urea directly proportional to the activity of Arginase II. Note: in the data most compounds retested in dose-response had high values. It is filed as functional. Particulars: 33.3 µM.

Assay [6] concerns the target T3, Proteasome subunit beta (Trypanosoma cruzi) (UniProt O96673).
T3 sequence (whole entry): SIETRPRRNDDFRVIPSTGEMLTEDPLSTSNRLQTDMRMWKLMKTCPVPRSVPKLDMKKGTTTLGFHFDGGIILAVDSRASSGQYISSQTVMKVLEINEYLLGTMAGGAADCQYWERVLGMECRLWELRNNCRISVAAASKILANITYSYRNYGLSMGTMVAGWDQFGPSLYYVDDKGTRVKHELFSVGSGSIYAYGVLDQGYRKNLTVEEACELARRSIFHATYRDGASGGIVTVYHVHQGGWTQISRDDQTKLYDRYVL
Description: Trypanosoma cruzi proteasome chymotrypsin-like activity (TcProtChymo) assay. Note: in the data most compounds retested in dose-response had high values. It is filed as functional. Particulars: 9.37 µM.

The species entered for another assay is Homo sapiens. Description: To identify inhibition of the IFN signalling (Jak-Stat) pathway via expression of an eGFP reporter gene under the control of an IFN-stimulated response element (ISRE) containing MxA promoter. It is filed as functional. Particulars: 30 µM. (In a reporter assay the amount or activity of a reporter protein is the signal.)
The target of assay [7] is T4, Tyrosyl-tRNA synthetase, putative (Trypanosoma cruzi (strain CL Brener)) (UniProt Q4DSP6).
T4 sequence (whole entry): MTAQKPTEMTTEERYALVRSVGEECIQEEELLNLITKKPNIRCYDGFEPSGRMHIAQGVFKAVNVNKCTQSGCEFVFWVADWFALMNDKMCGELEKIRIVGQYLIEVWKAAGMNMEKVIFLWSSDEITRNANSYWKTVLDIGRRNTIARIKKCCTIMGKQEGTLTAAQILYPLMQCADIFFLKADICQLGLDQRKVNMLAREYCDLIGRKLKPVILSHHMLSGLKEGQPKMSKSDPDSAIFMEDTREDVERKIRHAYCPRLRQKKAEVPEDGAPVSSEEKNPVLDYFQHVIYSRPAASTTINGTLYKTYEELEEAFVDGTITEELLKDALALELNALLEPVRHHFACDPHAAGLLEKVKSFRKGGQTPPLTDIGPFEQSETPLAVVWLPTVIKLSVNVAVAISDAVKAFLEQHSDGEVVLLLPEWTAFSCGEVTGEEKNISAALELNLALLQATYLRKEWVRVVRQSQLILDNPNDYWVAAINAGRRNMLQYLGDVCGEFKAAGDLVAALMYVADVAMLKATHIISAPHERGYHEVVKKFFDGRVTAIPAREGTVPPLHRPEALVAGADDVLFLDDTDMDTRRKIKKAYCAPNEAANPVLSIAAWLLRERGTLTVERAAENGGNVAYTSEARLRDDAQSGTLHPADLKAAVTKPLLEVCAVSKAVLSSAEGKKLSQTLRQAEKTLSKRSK
The assay is described as follows: Trypanosoma cruzi tyrosyl tRNA synthetase (TcYRS) _High Tyrosine SOP. Note: in the data most compounds retested in dose-response had high values. It is filed as functional. The note with it: 30 µM.

For assay [8], the target named is T4, Tyrosyl-tRNA synthetase, putative (Trypanosoma cruzi (strain CL Brener)). Description: Trypanosoma cruzi tyrosyl tRNA synthetase (TcYRS) SOP. It is filed as functional. Particulars: 30 µM.
Assay [9] concerns the target Chromo domain-containing protein 1 (Saccharomyces cerevisiae (strain ATCC 204508 / S288c) (Baker's yeast)) (UniProt P32657). Description: ScCHD-1 Enzyme Inhibition Assay. Note: in the data most compounds retested in dose-response had high values. In kind it is functional. Particulars: 30 µM.

Chain of Protein translocase subunit SecA (Escherichia coli (strain K12)) (P10408 whole entry): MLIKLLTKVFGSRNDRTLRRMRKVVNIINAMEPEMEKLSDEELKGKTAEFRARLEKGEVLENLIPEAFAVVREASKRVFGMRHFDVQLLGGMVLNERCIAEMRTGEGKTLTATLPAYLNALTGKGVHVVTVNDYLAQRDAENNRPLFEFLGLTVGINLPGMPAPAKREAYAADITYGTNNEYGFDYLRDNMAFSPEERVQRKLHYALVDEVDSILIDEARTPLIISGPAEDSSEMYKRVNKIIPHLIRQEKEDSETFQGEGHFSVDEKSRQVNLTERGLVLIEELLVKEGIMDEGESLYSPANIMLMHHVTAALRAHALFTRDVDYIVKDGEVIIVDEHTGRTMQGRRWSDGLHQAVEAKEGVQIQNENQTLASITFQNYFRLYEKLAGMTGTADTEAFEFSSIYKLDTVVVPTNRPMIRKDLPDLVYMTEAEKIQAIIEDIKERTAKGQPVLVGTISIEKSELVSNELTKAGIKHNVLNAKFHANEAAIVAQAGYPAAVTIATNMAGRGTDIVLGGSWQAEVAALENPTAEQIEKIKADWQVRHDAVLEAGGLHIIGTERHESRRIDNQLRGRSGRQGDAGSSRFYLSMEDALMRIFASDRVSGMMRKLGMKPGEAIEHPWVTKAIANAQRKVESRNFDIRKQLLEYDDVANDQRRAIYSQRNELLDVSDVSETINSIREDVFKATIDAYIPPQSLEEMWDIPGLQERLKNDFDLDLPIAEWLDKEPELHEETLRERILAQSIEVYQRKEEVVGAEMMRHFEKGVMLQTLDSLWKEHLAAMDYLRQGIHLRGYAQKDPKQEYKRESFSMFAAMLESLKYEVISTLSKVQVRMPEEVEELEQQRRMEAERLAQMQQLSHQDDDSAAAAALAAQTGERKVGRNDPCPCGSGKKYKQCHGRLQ
Chain of Chromo domain-containing protein 1 (Saccharomyces cerevisiae (strain ATCC 204508 / S288c) (Baker's yeast)) (P32657 whole entry, the tested form may be a part): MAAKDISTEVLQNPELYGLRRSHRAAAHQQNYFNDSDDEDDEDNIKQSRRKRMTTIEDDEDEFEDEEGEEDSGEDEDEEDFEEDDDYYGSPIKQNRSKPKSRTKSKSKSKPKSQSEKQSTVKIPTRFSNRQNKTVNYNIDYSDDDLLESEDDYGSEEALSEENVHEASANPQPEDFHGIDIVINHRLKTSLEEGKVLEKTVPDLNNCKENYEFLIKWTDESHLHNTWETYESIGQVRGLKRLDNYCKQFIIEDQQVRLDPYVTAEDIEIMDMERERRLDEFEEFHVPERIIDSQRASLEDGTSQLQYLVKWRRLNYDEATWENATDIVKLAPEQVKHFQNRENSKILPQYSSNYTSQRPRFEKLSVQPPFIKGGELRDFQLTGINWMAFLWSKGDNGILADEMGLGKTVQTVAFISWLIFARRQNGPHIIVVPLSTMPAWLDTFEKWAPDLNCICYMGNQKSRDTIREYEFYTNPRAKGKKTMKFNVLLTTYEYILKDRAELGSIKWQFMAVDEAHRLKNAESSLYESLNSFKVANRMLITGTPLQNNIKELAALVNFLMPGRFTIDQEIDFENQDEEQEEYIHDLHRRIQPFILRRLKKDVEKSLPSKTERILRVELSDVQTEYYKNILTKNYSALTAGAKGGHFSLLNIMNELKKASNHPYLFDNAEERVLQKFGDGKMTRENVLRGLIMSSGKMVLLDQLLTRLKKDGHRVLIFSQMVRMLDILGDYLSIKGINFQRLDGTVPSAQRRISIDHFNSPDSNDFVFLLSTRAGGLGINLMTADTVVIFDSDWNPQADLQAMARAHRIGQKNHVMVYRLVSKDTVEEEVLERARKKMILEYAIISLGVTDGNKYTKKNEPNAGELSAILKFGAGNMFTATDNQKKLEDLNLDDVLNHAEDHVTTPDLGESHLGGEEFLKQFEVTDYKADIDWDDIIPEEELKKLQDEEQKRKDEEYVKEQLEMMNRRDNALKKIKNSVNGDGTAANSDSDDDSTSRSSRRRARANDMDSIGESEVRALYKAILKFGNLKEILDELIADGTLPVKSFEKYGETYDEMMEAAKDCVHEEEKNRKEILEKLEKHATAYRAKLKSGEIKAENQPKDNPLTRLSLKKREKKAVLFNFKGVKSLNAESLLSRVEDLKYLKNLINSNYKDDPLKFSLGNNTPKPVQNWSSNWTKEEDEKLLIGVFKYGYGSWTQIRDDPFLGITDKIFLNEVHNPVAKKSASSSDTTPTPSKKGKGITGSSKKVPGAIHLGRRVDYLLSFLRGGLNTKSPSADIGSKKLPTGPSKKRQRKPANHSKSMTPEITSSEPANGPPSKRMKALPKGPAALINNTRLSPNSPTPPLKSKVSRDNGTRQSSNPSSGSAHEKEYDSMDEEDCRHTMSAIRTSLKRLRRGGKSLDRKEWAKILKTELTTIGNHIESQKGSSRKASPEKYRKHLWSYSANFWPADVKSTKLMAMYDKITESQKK
Chain of Sialic acid-binding Ig-like lectin 9 (Homo sapiens) (Q9Y336 whole entry): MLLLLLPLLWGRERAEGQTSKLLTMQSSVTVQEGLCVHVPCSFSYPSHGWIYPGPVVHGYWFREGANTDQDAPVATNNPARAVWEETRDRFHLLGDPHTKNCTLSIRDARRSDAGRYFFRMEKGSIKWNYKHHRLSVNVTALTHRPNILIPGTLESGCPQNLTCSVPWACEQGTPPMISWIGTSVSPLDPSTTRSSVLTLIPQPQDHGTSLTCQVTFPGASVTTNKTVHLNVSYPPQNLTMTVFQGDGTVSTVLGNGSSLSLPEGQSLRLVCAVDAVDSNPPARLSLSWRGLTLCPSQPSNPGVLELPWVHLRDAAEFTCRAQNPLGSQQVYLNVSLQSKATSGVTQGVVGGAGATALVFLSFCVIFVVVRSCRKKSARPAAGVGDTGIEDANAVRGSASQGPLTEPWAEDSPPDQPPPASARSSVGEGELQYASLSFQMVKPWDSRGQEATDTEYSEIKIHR

Consider `O=C(CN1CCCC1Cn1cncn1)NCCOc1cccc(F)c1` (stereo not given), for which the Percent Effect in [1] was -4.88%; in assay [2], 0%; in assay [3], -3.72%; in assay [4] it was 14.3%; with Trypanosoma cruzi, -0.84%; in assay [5], -2.52%. Also, the Percent Effect in assay [6] is -3.47%; in the assay filed under Homo sapiens, -2.63%; in [7], 0.493%; in [8] it was 1.24%; in [9], 5.23%.
As to `c1cnc(NCc2noc3c2CN(C2CCOCC2)CC3)nc1`, the Percent Effect in [1] is -4.67%; in assay [2], 18.7%; in assay [3] it was -2.09%; in assay [4] it was -2.32%; in the assay with Trypanosoma cruzi, 3.86%; in assay [5], -46.8%. Also, the Percent Effect was 15.7% in assay [6]; -2.62% in the assay filed under Homo sapiens; 7.29% in assay [7]; 22.5% in assay [8]; -7.21% in assay [9].
For `Cc1cc(NC(=O)CCN2CCCC2Cn2cncn2)no1` (stereo not given), the Percent Effect in assay [1] was -6.97%; in assay [2] it was 8.86%; in [3], 1.01%; in [4], 2.13%; in the assay on Trypanosoma cruzi, -0.718%; in assay [5] it was -2.8%. Further, the Percent Effect is 14.9% in assay [6]; 2.3% in the assay listed under Homo sapiens; 4.17% in assay [7]; 10.1% in assay [8]; -27.3% in [9].
Turning to `Cc1nn2c(N3CCC(O)C3)cc(-c3ccccc3)nc2c1C` (stereo not given), the Percent Effect in [1] is -2.08%; in assay [2], 16.4%; in assay [3], -7.6%; in assay [4], 7.31%; in the assay with Trypanosoma cruzi, 2.58%; in assay [5], -1.6%. The Percent Effect was 12.6% in assay [6]; -0.188% in the assay listed under Homo sapiens; 7.29% in [7]; -82.7% in assay [8]; -3.57% in assay [9].
Turning to `Cc1cc(C(=O)NC2CCCN(c3ccccc3)C2=O)on1` (stereo not given), the Percent Effect is -6.07% in [1]; 5.33% in [2]; -2.45% in assay [3]; -2.4% in [4]; -0.0974% in the assay with Trypanosoma cruzi; -1.56% in [5]. The Percent Effect is 8.37% in assay [6]; 5.07% in the assay filed under Homo sapiens; 1.64% in [7]; 13.6% in assay [8]; -2.89% in assay [9].
As to `COc1ccccc1S(=O)(=O)N1CCC(Oc2cccnn2)CC1`, the Percent Effect was -5.78% in assay [1]; -5.48% in [2]; -9.71% in [3]; -3.66% in assay [4]; -4.11% with Trypanosoma cruzi; -0.909% in assay [5]. For the same compound, the Percent Effect in [6] is 3.9%; in the assay filed under Homo sapiens it was 16.2%; in [7], -1.07%; in assay [8], -2.5%; in assay [9] it was -1.62%.
Take `COc1ncccc1NC(=O)NCC(O)c1ccc(F)cc1F` (stereo not given): the Percent Effect is -1.59% in assay [1]; -6.33% in assay [2]; 2.46% in assay [3]; 1.59% in [4]; -3.79% in the assay with Trypanosoma cruzi; 5.38% in assay [5]. Besides, the Percent Effect in assay [6] is 20.6%; in the assay listed under Homo sapiens, 15.3%; in [7] it was 2.08%; in [8] it was 5.06%; in assay [9], -13.8%.
Turning to `CCc1nc(CCNC(=O)Nc2cc(C(N)=O)sc2C)cs1`, the Percent Effect was -6.09% in assay [1]; 0% in assay [2]; -8.97% in assay [3]; -2.52% in assay [4]; -4.19% in the assay on Trypanosoma cruzi; -1.56% in assay [5]. Also, the Percent Effect in [6] is 3.14%; in the assay listed under Homo sapiens, 19.9%; in [7], -0.546%; in assay [8], -3.7%; in assay [9], 4.38%.
Turning to `NC(=O)C1CCN(C(=O)CCn2ccc3cc(Br)ccc32)CC1`, the Percent Effect was -0.921% in [1]; 4.17% in [2]; -4.65% in [3]; 21.5% in assay [4]; 2.43% with Trypanosoma cruzi; 14.6% in [5]. The Percent Effect in assay [6] was 2.63%; in the assay filed under Homo sapiens, -3.52%; in assay [7], 3.16%; in assay [8], 2.56%; in assay [9], -4.07%.
Take `COc1cccc(C2CC(=O)Nc3nc(N4CCOCC4)sc32)c1OC` (stereo not given): the Percent Effect in assay [1] is 63.9%; in [2], 42.1%; in [3] it was 16%; in [4] it was 0.0251%; in the assay with Trypanosoma cruzi, -0.487%; in assay [5], 21.3%. In addition, the Percent Effect in assay [6] was 18.1%; in the assay listed under Homo sapiens, -7.88%; in assay [7] it was 5.32%; in assay [8], 10.4%; in [9] it was -8.79%.
